Inconclusive results are not listed. A call without a number means that no potency is given here. Active and inactive are the calls of the source. The call rests on the fitted dose curve; in most records, active means well fitted inhibition curve with a large enough effect; inconclusive means small, poorly fitted or top-dose-only effect; inactive means flat fitted curve, though single readings scatter.
Test system: not listed separately
Experiment: Drug repurposing screens with cells derived from glioblastoma tumor samples (AID 1345199); further: nearly all actives have a fitted effect of over 40% in size
Settings: GBM patient neurospheres viability, ATP luminescence, 48 h; tumour line A
Outline: (§1)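 Primary testing used CD133+ neurospheres from four GBM patients, seven concentrations, 48 h exposure and ATP-based viability; confirmation added three slower-growing patient lines.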
Potency means the concentration at half of the fitted maximal effect.

Compound | Potency
CN=C(N)NC(=O)Nc1c(C)cccc1C | 17.8 µM (active)
CN1CCCN(C(c2ccccc2)c2ccc(Cl)cc2)CC1 (configuration not stated) | 4.47 µM (active)
Cc1cccc(C)c1NC(=O)c1cc(S(N)(=O)=O)c(Cl)cc1O | 35.5 µM (active)
Cc1ccc(/C=N/n2c(-c3ccccc3)csc2=S)cc1 | 17.8 µM (active)
O=C(Nc1ccc(S(=O)(=O)N2CCOCC2)cc1)c1cc(Cl)ccc1NS(=O)(=O)c1ccc(Cl)s1 | 6.31 µM (active)
CN(C(=O)C(Cl)Cl)c1ccc(OC(=O)c2ccco2)cc1 | 35.5 µM (active)
CC(C)OC(=O)c1cc2c(OCC(O)CNC(C)(C)C)cccc2[nH]1 (configuration not stated) | 11.2 µM (active)
O=C(O)c1[nH]n(-c2ccc(S(=O)(=O)O)cc2)c(=O)c1N=Nc1ccc(S(=O)(=O)O)cc1 | 28.2 µM (active)
O=C1OC2(c3ccccc31)c1cc(I)c(O)c(I)c1Oc1c2cc(I)c(O)c1I | 11.2 µM (active)
OC(CCCN1CCCCC1)(c1ccccc1)c1ccccc1 | 11.2 µM (active)
CCO[C@H](Cc1ccc(OCCc2ccc(OS(C)(=O)=O)cc2)cc1)C(=O)O | 14.1 µM (active)

Same assay, conditions: GBM patient neurospheres viability, ATP luminescence, 48 h; tumour line D

Compound | Potency
CN1CCCN(C(c2ccccc2)c2ccc(Cl)cc2)CC1 (configuration not stated) | 20 µM (active)
O=C(Nc1ccc(S(=O)(=O)N2CCOCC2)cc1)c1cc(Cl)ccc1NS(=O)(=O)c1ccc(Cl)s1 | 15.8 µM (active)
CC(C)OC(=O)c1cc2c(OCC(O)CNC(C)(C)C)cccc2[nH]1 (configuration not stated) | 22.4 µM (active)

Test system: astro (control astrocytes)
Experiment: as above
Settings: viability, ATP luminescence, 48 h; series mostly up to 45.9 µM
Outline: as §1

Compound | Potency
Nc1nnnn1-c1ccccc1 | inactive
O=C(O)Cc1ccc(OCCNC[C@H](O)c2ccccc2)cc1 | inactive
CO[C@@]1(NC(=O)CSC[C@@H](N)C(=O)O)C(=O)N2C(C(=O)O)=C(CSc3nnnn3C)CS[C@@H]21 | inactive
CCOC(=O)OCC/C(SC(=O)OCC)=C(\C)N(C=O)Cc1cnc(C)nc1N | inactive
CCCc1c2oc(C(=O)O)cc(=O)c2cc2c(=O)cc(C(=O)O)n(CC)c12 | inactive
C[C@H]1NCc2cc(-c3ccc4c(=O)c(C(=O)O)cn(C5CC5)c4c3OC(F)F)ccc21 | inactive
CN1C(=O)CC(C)(c2ccccc2)C1=O (configuration not stated) | inactive
CC(=O)OCC(=O)[C@@]1(O)CCC2C3CCC4=CC(=O)CC[C@]4(C)C3[C@@H](O)C[C@@]21C (some centres not stated) | inactive
CC(NN)c1ccccc1 (configuration not stated) | inactive
CN1CCCN=C1/C=C/c1cccs1 | inactive
OCCc1ccccc1 | inactive
CN=C(N)NC(=O)Nc1c(C)cccc1C | inactive
CC(=O)Nc1c(I)c(NC(C)=O)c(I)c(C(=O)O)c1I | inactive
CN(C)C(=O)CNC(=O)Cc1ccccc1 | inactive
Cc1cccc(C)c1NC(=O)c1cc(S(N)(=O)=O)c(Cl)cc1O | inactive
Cc1ccc(/C=N/n2c(-c3ccccc3)csc2=S)cc1 | inactive
O=C(Nc1ccc(S(=O)(=O)N2CCOCC2)cc1)c1cc(Cl)ccc1NS(=O)(=O)c1ccc(Cl)s1 | 31.6 µM (active)
CN(C(=O)C(Cl)Cl)c1ccc(OC(=O)c2ccco2)cc1 | inactive
O=C(O)c1[nH]n(-c2ccc(S(=O)(=O)O)cc2)c(=O)c1N=Nc1ccc(S(=O)(=O)O)cc1 | inactive
O=C(O)CNC(=O)CNC(=O)CNC(=O)CSC(=O)c1ccccc1 | inactive
Cc1ccccc1C(=O)N1CC/C(=N\OS(=O)(=O)O)c2ccc(Cl)cc21 | inactive
OCCCc1ccccc1 | inactive
O=C(CCCCC(=O)Nc1c(I)cc(I)c(C(=O)O)c1I)Nc1c(I)cc(I)c(C(=O)O)c1I | inactive
OC(CCCN1CCCCC1)(c1ccccc1)c1ccccc1 | inactive
CCCC(=O)O[C@]1(C(=O)COC(=O)CC)CC[C@H]2[C@@H]3CCC4=CC(=O)CC[C@]4(C)[C@H]3[C@@H](O)C[C@@]21C | inactive
CCN1CCN(C(=O)N[C@@H](C(=O)N[C@@H]2C(=O)N3[C@@H]2SC(C)(C)[C@H]3C(=O)O)c2ccccc2)C(=O)C1=O | inactive
O=C(O)c1ccccc1Nc1cc(Cl)ccc1C(=O)O | inactive
CCO[C@H](Cc1ccc(OCCc2ccc(OS(C)(=O)=O)cc2)cc1)C(=O)O | inactive

Reference: PubChem BioAssay (NCATS)
